Activity calls are given as the source filed them. How the calls were made is not given here.
Biological target: Estrogen receptor (Homo sapiens) (UniProt P03372)
Test: ERalpha ligand binders by competition, primary screen, cell-based, Cos7 ERalpha-GFP, flow cytometry (AID 1211);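 further: 0% = DMSO vehicle wells and 100% = no E2-Alexa633 signal left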
Conditions: fluorescent ligand competition, stronger effect = higher value

Estrogen receptor (Homo sapiens), sequence (P03372 whole entry, looked up): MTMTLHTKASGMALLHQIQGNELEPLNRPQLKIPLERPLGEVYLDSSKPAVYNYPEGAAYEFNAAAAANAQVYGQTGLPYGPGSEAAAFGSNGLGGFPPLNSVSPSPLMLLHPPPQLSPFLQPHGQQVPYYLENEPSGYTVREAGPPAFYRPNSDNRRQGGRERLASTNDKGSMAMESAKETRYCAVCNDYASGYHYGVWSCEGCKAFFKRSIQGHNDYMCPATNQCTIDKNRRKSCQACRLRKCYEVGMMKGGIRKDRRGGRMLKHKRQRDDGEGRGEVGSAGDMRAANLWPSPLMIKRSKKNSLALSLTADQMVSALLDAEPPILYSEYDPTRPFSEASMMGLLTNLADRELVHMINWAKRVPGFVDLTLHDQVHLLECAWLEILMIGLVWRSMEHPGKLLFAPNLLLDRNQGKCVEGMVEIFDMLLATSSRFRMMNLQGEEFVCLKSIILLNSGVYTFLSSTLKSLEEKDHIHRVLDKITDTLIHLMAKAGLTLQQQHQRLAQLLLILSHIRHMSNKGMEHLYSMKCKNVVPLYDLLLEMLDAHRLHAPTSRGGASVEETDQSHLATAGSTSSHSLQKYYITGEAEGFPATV

| Structure (SMILES) | inhibition of ligand binding (at 10 µM) | inhibition of ligand binding (binding inhibition, at 0.1 µM) [%] |
| --- | --- | --- |
| COc1ccc2c(c1)C1C=CCC1C(c1cc3c(cc1Br)OCO3)N2 (stereo not given) | 0% (inactive) | 10 |
| O=C(Nc1cccc2cccc(NC(=O)c3ccco3)c12)c1ccco1 | 54% (inactive) | 46 |
| O=C(O)C1CSC(c2coc3ccccc3c2=O)N1 (stereo not given) | 6% (inactive) | 47 |
| COc1cc2cc(C(c3nnnn3C3CCCC3)N3CCc4ccccc43)c(=O)[nH]c2cc1OC (stereo not given) | 36% (inactive) | 56 |
| CCOC(=O)Cc1csc(NC(=O)Cc2cccs2)n1 | 28% (inactive) | 12 |
| C/C(N)=C(/C#N)C(=O)CSc1nnc(-c2ccc(OC(F)F)cc2)o1 | 20% (inactive) | 24 |
| O=C(c1cc2sccc2n1Cc1ccccc1)N1CCc2ccccc21 | 45% (inactive) | 20 |
| COCCNC(=O)c1c(N)n(/N=C/c2cccs2)c2nc3ccccc3nc12 | 41% (inactive) | 6 |
| CCOC(=O)c1ccc(NC(=O)CSc2nc(C)cc(=O)[nH]2)cc1 | 49% (inactive) | 21 |
| O=C(Cc1cccs1)Nc1ccccn1 | 0% (inactive) | 16 |
| C/C(N)=C(/C#N)C(=O)CSc1nnc(COc2ccccc2Cl)o1 | 20% (inactive) | 8 |
| COc1cc(/C=N/N2CCN(C3c4ccccc4-c4ccccc43)CC2)ccc1O | 36% (inactive) | 15 |
| O=C1C=CC(O)(c2cc(=O)c3c(O)cc(O)cc3o2)C=C1 | 38% (inactive) | 42 |
| O=C(Cn1nnc(-c2ccc3c(c2)OCO3)n1)NCc1ccco1 | 38% (inactive) | 62 |
| O=S(=O)(NCc1csc(-c2cccnc2)n1)c1ccc(Cl)s1 | 45% (inactive) | 6 |
